Assay results from the supplement of paper PMC7366291.
Where a name gives a salt, the structure may show the parent alone. ± gives the standard deviation of the averaged measurements.

Test system: Danio rerio Tg(wt1b:EGFP) embryo, pronephros
Assay: pronephric angle neck segment to proximal convoluted tubule (mean of left and right), fold change vs DMSO control; higher = larger pronephric angle
Conditions: 25 µM; exposure: 24-48 hpf
Summary of the method: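 Every feature is expressed as a fold change relative to the averaged DMSO-treated embryos of the same day. The exposure ran from 24 to 48 hpf at 28.5°C, with dechorionated Tg(wt1b:EGFP) zebrafish embryos in HEPES-buffered E3 containing 0.003% PTU, 0.5% DMSO and 25 μM compound. Dorsal pronephros images taken in agarose-filled 96-well plates were reduced to maximum projections, on which 16 reference points were set by hand in Fiji for a macro to compute distances and angles. Values more than 2 SD from the feature mean were not used.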

Compound | pronephric angle neck segment
CCN(CC)C(C)C(=O)c1ccccc1 (stereo not given) [Amfepramone hydrochloride] | 1.01 ± 0.0072
Fc1ccc(C(OCCN2CCN(CCCc3ccccc3)CC2)c2ccc(F)cc2)cc1 | 1.02 ± 0.097
CC(=O)OCC(=O)[C@H]1CC[C@H]2[C@@H]3CC[C@H]4C[C@H](O)CC[C@]4(C)[C@H]3C(=O)C[C@]12C [Alfadolone acetate] | 1 ± 0.018
NC(=O)C[S+]([O-])C(c1ccccc1)c1ccccc1 (stereo not given) [Modafinil] | 1 ± 0.041
NC(=O)OCCCc1ccccc1 [Phenprobamate] | 1.01 ± 0.05
CC(Cc1ccccc1)NCCC(c1ccccc1)c1ccccc1 (stereo not given) [Prenylamine lactate] | 0.953 ± 0.032
CNC(C)(C)Cc1ccccc1 [Mephentermine hemisulfate] | 0.991 ± 0.081
CC(=O)[C@H]1CC[C@H]2[C@@H]3CC[C@H]4C[C@H](O)CC[C@]4(C)[C@H]3C(=O)C[C@]12C [Alfaxalone] | 1.02 ± 0.027
CN1[C@@H]2CC[C@H]1C[C@@H](OC(=O)[C@H](CO)c1ccccc1)C2 [Hyoscyamine (L)] | 0.999 ± 0.012
C[C@]12CC[C@@H](O)C[C@@H]1CC[C@@H]1[C@@H]2CC[C@]2(C)C(=O)CC[C@@H]12 [Androsterone] | 0.999 ± 0.015
OC(c1ccccc1)(c1ccccc1)C1CCNCC1 [Azacyclonol] | 0.994 ± 0.029
O=C(CCCN1CCC(n2c(=O)[nH]c3ccccc32)CC1)c1ccc(F)cc1 [Benperidol] | 0.992 ± 0.033
O=[N+]([O-])O[C@@H]1CO[C@H]2[C@@H]1OC[C@@H]2O [Isosorbide mononitrate] | 0.986 ± 0.021
CCCC(C)C1(CC)C(=O)NC(=O)NC1=O (stereo not given) [Pentobarbital] | 1.214 ± 0.0019
CCN[C@@H](C)Cc1cccc(C(F)(F)F)c1 [Dexfenfluramine hydrochloride] | 1.01 ± 0.03
C[N+]1(C)CCCC(OC(=O)C(O)(c2ccccc2)c2ccccc2)C1 (stereo not given) [Mepenzolate bromide] | 1 ± 0.054
CC[C@@H](CO)NC(=O)[C@@H]1C=C2c3cccc4[nH]cc(c34)C[C@H]2N(C)C1 [Methylergometrine maleate] | 1.05 ± 0.031
N[C@@H]1C[C@H]1c1ccccc1 [Tranylcypromine hydrochloride] | 1.01 ± 0.038

Compound | pronephric angle neck segment
CCC(=O)O[C@H]1CC[C@H]2[C@@H]3CCC4=CC(=O)CC[C@]4(C)[C@H]3CC[C@]12C [Testosterone propionate] | 0.9686 ± 0.0074
CC(=O)O[C@H]1C[C@H](O[C@H]2[C@@H](O)C[C@H](O[C@H]3[C@@H](O)C[C@H](O[C@H]4CC[C@@]5(C)[C@H](CC[C@@H]6[C@@H]5C[C@@H](O)[C@]5(C)[C@@H](C7=CC(=O)OC7)CC[C@]65O)C4)O[C@@H]3C)O[C@@H]2C)O[C@H](C)[C@H]1O[C@@H]1O[C@H](CO)[C@@H](O)[C@H](O)[C@H]1O [Lanatoside C] | 1.01 ± 0.041
CCCN1C[C@H](CSC)C[C@@H]2c3cccc4[nH]cc(c34)C[C@H]21 [Pergolide mesylate] | 0.997 ± 0.029
c1ccc2nc(N3CCNCC3)ccc2c1 [Quipazine dimaleate salt] | 1.022 ± 0.0046
C[C@]12CC[C@@H](O)C[C@H]1CC[C@@H]1[C@@H]2CC[C@]2(C)C(=O)CC[C@@H]12 [3-alpha-Hydroxy-5-beta-androstan-17-one] | 1 ± 0.013
CN1C[C@H](CNC(=O)OCc2ccccc2)C[C@@H]2c3cccc4c3c(cn4C)C[C@H]21 [Metergoline] | 0.9894 ± 0.0045
Oc1ccc2c3c1O[C@H]1[C@@H](O)CC[C@@]4(O)[C@@H](C2)N(CC2CCC2)CC[C@]314 [Nalbuphine hydrochloride] | 1.04 ± 0.0056
C[C@]12CC[C@H]3[C@@H](CCC4=CC(=O)CC[C@@H]43)[C@@H]1CC[C@@H]2O [Nandrolone] | 0.95 ± 0.015
CNCC(O)c1ccc(O)cc1 (racemic) [(+,-)-Synephrine] | 1.017 ± 0.0012
C[C@H](N)[C@H](O)c1ccc(O)c(O)c1 [Levonordefrin] | 0.982 ± 0.012
CCC1(CC)C(=O)C=CNC1=O [Pyrithyldione] | 0.9934 ± 0.0041
NCCCNCCSP(=O)(O)O [Amifostine] | 1.02 ± 0.074
NCCc1c[nH]c2ccc(O)cc12 [Serotonin hydrochloride] | 1.064 ± 0.007
COc1cccc(C2(O)CCCCC2CN(C)C)c1 (stereo not given) [Tramadol hydrochloride] | 0.9988 ± 0.0034
C[C@@]12N[C@@H](Cc3ccccc31)c1ccccc12 [(-)-MK 801 hydrogen maleate] | 1.02 ± 0.069
CCC(C)C1O[C@]2(C=C[C@@H]1C)C[C@@H]1CC(C/C=C(\C)[C@@H](OC3C[C@H](OC)[C@@H](OC4C[C@H](OC)[C@@H](O)[C@H](C)O4)[C@H](C)O3)[C@@H](C)/C=C/C=C3\COC4[C@H](O)C(C)=CC(C(=O)O1)[C@]34O)O2 (stereo not given in full) [Avermectin B1a] | 1.14 ± 0.069
C#C[C@]1(O)CC[C@H]2[C@@H]3CCC4=CC(=O)CCC4=C3C=C[C@@]21CC [Gestrinone] | 1.03 ± 0.038
